Experimental data published in the supplement of paper PMC9942566.
± gives the standard deviation of the averaged measurements.

The compounds below were run on Serratia marcescens K904 PosmB-luxCDABE reporter (pMQ747) (assay: PosmB-lux reporter fold induction (RLU/OD600 relative to no-compound control), highest over Biolog concentrations; higher = stronger Rcs reporter activation). Conditions: wild type K904; 4 h.
Experimental: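 Serratia marcescens K904 (wild type) or its isogenic ΔrcsB mutant, carrying the Rcs-dependent PosmB-luxCDABE reporter plasmid pMQ747, was grown in LB at OD600 0.1 in Biolog Phenotype MicroArray plates PM11-20 for 4 h at 30-32°C. Each compound is present at 3-4 proprietary concentrations (not stated); per the Fig. S1 legend the value given is the highest fold over those wells. Three independent trials.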

Row | SMILES | PosmB-lux reporter fold induction
1 | CN[C@@H]1[C@H](O[C@H]2[C@H](O[C@H]3[C@H](O)[C@@H](O)[C@H](N=C(N)N)[C@@H](O)[C@@H]3N=C(N)N)O[C@@H](C)[C@]2(O)C=O)O[C@@H](CO)[C@H](O)[C@H]1O [streptomycin] (Biolog plate: PM16, well positions: E1-4) | 0.916 ± 0.16
2 | CN(C)[C@@H]1C(O)=C(C(N)=O)C(=O)[C@@]2(O)C(O)=C3C(=O)c4c(O)cccc4[C@@](C)(O)[C@H]3C[C@@H]12 [Tetracycline] (Biolog plate: PM12, well positions: A5-8) | 1.53 ± 0.2
3 | CCC(C)CCCC(=O)N[C@@H](CCN)C(=O)N[C@H](C(=O)N[C@@H](CCN)C(=O)N[C@H]1CCNC(=O)[C@H]([C@@H](C)O)NC(=O)[C@H](CCN)NC(=O)[C@H](CCN)NC(=O)[C@H](CC(C)C)NC(=O)[C@@H](CC(C)C)NC(=O)[C@H](CCN)NC1=O)[C@@H](C)O (some centres undefined) [Colistin] (Biolog plate: PM11, well positions: C5-8) | 2.54 ± 0.89
4 | CN[C@H](CC(C)C)C(=O)N[C@H]1C(=O)N[C@@H](CC(N)=O)C(=O)N[C@H]2C(=O)N[C@H]3C(=O)N[C@H](C(=O)N[C@H](C(=O)O)c4cc(O)cc(O)c4-c4cc3ccc4O)[C@H](O)c3ccc(c(Cl)c3)Oc3cc2cc(c3O[C@@H]2O[C@H](CO)[C@@H](O)[C@H](O)[C@H]2O[C@H]2C[C@](C)(N)[C@H](O)[C@H](C)O2)Oc2ccc(cc2Cl)[C@H]1O [Vancomycin] (Biolog plate: PM12, well positions: C5-8) | 5.39 ± 2
5 | CO/N=C(\C(=O)N[C@@H]1C(=O)N2C(C(=O)O)=C(COC(C)=O)CS[C@H]12)c1csc(N)n1 [cefotaxime] (Biolog plate: PM16, well positions: A2-4) | 0.992 ± 0.32
6 | CCN(CC)CC(=O)Nc1c(C)cccc1C [lidocaine] (Biolog plate: PM18, well positions: D9-12) | 1.37 ± 0.17
7 | Oc1c(I)cc(Cl)c2cccnc12 [5-chloro-7-iodo-8-hydroxy-quinoline] (Biolog plate: PM16, well positions: A9-12) | 1.27 ± 0.55
8 | NO [hydroxylamine] (Biolog plate: PM19, well positions: G9-12) | 1.82 ± 0.33
9 | CN(C)CCC=C1c2ccccc2CCc2ccccc21 [amitriptyline] (Biolog plate: PM20, well positions: A2-4) | 1.19 ± 0.11
10 | CC1(C)S[C@@H]2[C@H](NC(=O)C(C(=O)O)c3ccccc3)C(=O)N2[C@H]1C(=O)O (some centres undefined) [Carbenicillin] (Biolog plate: PM12, well positions: A9-12) | 2.2 ± 0.17
11 | COc1ccc(C[C@H](N)C(=O)N[C@H]2[C@@H](O)[C@H](n3cnc4c(N(C)C)ncnc43)O[C@@H]2CO)cc1 [Puromycin] (Biolog plate: PM15, well positions: F9-12) | 1.9 ± 0.2
12 | N[C@@H]1CONC1=O [D-Cycloserine] (Biolog plate: PM15, well positions: B1-4) | 1.37 ± 0.23
13 | CC[C@H]1OC(=O)[C@H](C)[C@@H](O[C@H]2C[C@@](C)(OC)[C@@H](O)[C@H](C)O2)[C@H](C)[C@@H](O[C@@H]2O[C@H](C)C[C@H](N(C)C)[C@H]2O)[C@](C)(O)C[C@@H](C)C(=O)[C@H](C)[C@@H](O)[C@]1(C)O [Erythromycin] (Biolog plate: PM11, well positions: F5-8) | 1.38 ± 0.32
14 | CCn1cc(C(=O)O)c(=O)c2cc(F)c(N3CCNCC3)nc21 [Enoxacin] (Biolog plate: PM11, well positions: E5-8) | 2.1 ± 0.62
